The results in this text go back to PubChem BioAssay (NCATS).

Assay in all cases: Primary qHTS to identify gynecologic anti-cancer compounds using libraries of approved drugs and bioactive compounds (AID 1345084); further: nearly all actives have a fitted effect of over 55% in size
A general note: Quantitative high-throughput screening tests each substance at several concentrations.

Assay [1] deals with CASKI. To be noted: Gynecologic cancer cell panel viability, ATPlite luminescence, 48 h; series mostly up to 57.5 µM. In short, it runs like this: (§1)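 Measured: luminescence after ATPlite addition (15 min, RT). Exposure: 48 h, 37 C, 5% CO2.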
Assay [2] deals with Es-2. To be noted: Gynecologic cancer cell panel viability, ATPlite luminescence, 48 h; series mostly up to 57.5 µM. The procedure, abridged: as §1
Assay [3] concerns HeLa. Conditions: Gynecologic cancer cell panel viability, ATPlite luminescence, 48 h; series mostly up to 57.5 µM. The procedure, abridged:
as §1

Assay [4] has as its system Hek293T. To be noted: Gynecologic cancer cell panel viability, ATPlite luminescence, 48 h, control line for the selectivity index; series mostly up to 57.5 µM. The procedure, abridged:
as §1

The subject of assay [5] is JEG-3. To be noted: Gynecologic cancer cell panel viability, ATPlite luminescence, 48 h; series mostly up to 57.5 µM. The procedure, abridged:
as §1
A general note: In ATP-based viability assays light output follows the ATP content of the culture.

Assay [6] relates to OV90. Conditions: Gynecologic cancer cell panel viability, ATPlite luminescence, 48 h; series mostly up to 57.5 µM. The procedure, abridged:
as §1

In assay [7] the test system is PA-1. To be noted: Gynecologic cancer cell panel viability, ATPlite luminescence, 48 h; series mostly up to 57.5 µM. In short, it runs like this: as §1
Assay [8] relates to SKOV3. Conditions: Gynecologic cancer cell panel viability, ATPlite luminescence, 48 h; series mostly up to 57.5 µM. In short, it runs like this: as §1
Assay [9] concerns Tov-21-G. To be noted: Gynecologic cancer cell panel viability, ATPlite luminescence, 48 h; series mostly up to 57.5 µM. The procedure, abridged:
as §1

Assay [10] has as its system Tov112D. Conditions: Gynecologic cancer cell panel viability, ATPlite luminescence, 48 h; series mostly up to 57.5 µM. In short, it runs like this: as §1

Results filed as inconclusive are left out. Calls of active or inactive are those of the source. The call rests on the fitted dose curve; in most records, active means well fitted cell-killing curve with a large enough effect; inconclusive means small, poorly fitted or top-dose-only effect, or effect the other way; inactive means flat fitted curve, though single readings scatter.
Potency means the concentration at half of the fitted maximal effect.

As to `Cc1nc(N)nc(N)c1-c1ccc(Cl)c(Cl)c1`, the Potency was 1410 nM (active) in assay [1]; 1000 nM (active) in [2]; 11200 nM (active) in assay [3]; 1580 nM (active) in [4]; 11200 nM (active) in [5]; 891 nM (active) in [6]. Also, the Potency in assay [7] is 3160 nM (active); in [9] it was 794 nM (active); in assay [10], 3550 nM (active). Moreover, in [8], the Potency result was “inactive”.
With `CCCOc1ccc2c(c1)CC[C@@H]1[C@@H]2CC[C@]2(C)C(OC)CC[C@@H]12` (some centres undefined), the Potency result in assay [1], in assay [2], in [3], in assay [4], in assay [5] and in assay [6] was “inactive” each time. Further, the Potency result in [7], in [8], in assay [9] and in [10] was “inactive” each time.
Consider `OCc1cccnc1`, for which the Potency entry in assay [1], in assay [2], in assay [3], in [4], in [5] and in [6] was “inactive” each time. Also, the Potency result in assay [7], in assay [8], in assay [9] and in [10] was “inactive” throughout.
Consider `Cc1[nH]cnc1-c1ccc(Cl)cc1`, for which the Potency result in assay [1], in assay [2], in assay [3], in assay [4], in assay [5] and in assay [6] was “inactive” throughout. For the same molecule, the Potency entry in [7], in assay [8], in assay [9] and in assay [10] was “inactive” throughout.
Turning to `CC(C)(C)NCC(O)COc1ccccc1OCC1CCCO1` (centres undefined), the Potency result in assay [1], in [2], in [3], in assay [4], in [5] and in assay [6] was “inactive” in each case. The Potency result in [7], in assay [8], in [9] and in [10] was “inactive” each time.
Regarding `CC1(C)S[C@@H]2[C@H](NC(=O)C(c3ccccc3)S(=O)(=O)O)C(=O)N2[C@H]1C(=O)O` (some centres undefined), the Potency entry in assay [1], in assay [2], in assay [3], in assay [4], in [5] and in assay [6] was “inactive” throughout. Further, the Potency result in assay [7], in assay [8], in assay [9] and in assay [10] was “inactive” in each case.
Take `CC(C)C(=O)OCc1cccc(OC(=O)[C@@H]2N3C(=O)[C@@H](NC(=O)Cc4ccccc4)[C@H]3SC2(C)C)c1`: the Potency entry in [1], in [2], in [3], in [4], in [5] and in assay [6] was “inactive” throughout. The Potency entry in assay [7], in [8], in [9] and in assay [10] was “inactive” in each case.
With `OC1(c2ccc(Cl)cc2)CCNCC1`, the Potency result in assay [1], in assay [2], in [3], in [4], in [5] and in assay [6] was “inactive” in each case. Further, the Potency result in assay [7], in [8], in assay [9] and in assay [10] was “inactive” in each case.
With `O=C1Nc2cc(Cl)ccc2Oc2ccccc21`, the Potency result in [1], in assay [2], in assay [3], in [4], in [5] and in [6] was “inactive” each time. Further, the Potency entry in assay [7], in assay [8], in [9] and in assay [10] was “inactive” each time.
Regarding `COc1c(N2C[C@@H]3CCCN[C@@H]3C2)c(F)cc2c(=O)c(C(=O)O)cn(C3CC3)c12`, the Potency entry in assay [1], in assay [2], in assay [3], in assay [4], in assay [5] and in assay [6] was “inactive” in each case. The Potency result in [7], in assay [8], in assay [9] and in [10] was “inactive” in each case.
For `O=S(=O)(O)c1ccc2nc(-c3ccccc3)[nH]c2c1`, the Potency result in [1], in assay [2], in [3], in [4], in [5] and in assay [6] was “inactive” each time. Also, the Potency result in assay [7], in assay [8], in assay [9] and in assay [10] was “inactive” each time.
Take `CC(C)(C)C(=O)OCOC(=O)C1N2C(=O)CC2S(=O)(=O)C1(C)C` (centres undefined): the Potency entry in assay [1], in assay [2], in assay [3], in [4], in [5] and in assay [6] was “inactive” throughout. Moreover, the Potency result in assay [7], in [8], in [9] and in assay [10] was “inactive” each time.
Take `COC(=O)CCCCC(CCSS/C(CCO)=C(\C)N(C=O)Cc1cnc(C)nc1N)SC(C)=O` (centres undefined): the Potency entry in assay [1], in [2], in assay [3], in [4], in [5] and in [6] was “inactive” each time. Also, the Potency entry in assay [7], in assay [8], in [9] and in assay [10] was “inactive” each time.
For the molecule `N=C(N)c1ccc(OCCCOc2ccc(C(=N)N)cc2)cc1`, the Potency result in assay [1], in assay [2], in assay [3], in assay [4], in assay [5] and in assay [6] was “inactive” throughout. The Potency result in [7], in assay [8] and in assay [10] was “inactive” each time.
`O=C(O)[C@@H](O)[C@H](O)[C@H](O)[C@@H](O)C(=O)O`: the Potency result in [1], in [2], in assay [3], in [4], in assay [5] and in [6] was “inactive” throughout. Besides, the Potency result in assay [7], in assay [8], in [9] and in [10] was “inactive” throughout.
Turning to `Oc1ccccc1-c1nnco1`, the Potency entry in assay [1], in assay [2], in assay [3], in assay [4], in assay [5] and in assay [6] was “inactive” each time. Moreover, the Potency result in [7], in assay [8], in assay [9] and in assay [10] was “inactive” throughout.
